Among the data in the antibiotic and cytotoxicity screens of Wong et al. (2023) are cytotoxicity call values, retold here.

Molecules are shown by their SMILES. The campaign covered roughly 39,000 compounds. About 1,500 (3.8%) were called active. The full list was thinned out, with actives kept by preference.

The experiment relates to HSkMC (human skeletal muscle cells). Put plainly: cytotoxicity call (relative viability < 0.9). The note with it: 10 µM.
Regarding `Cc1noc(C)c1S(=O)(=O)N(C)C[C@@H]1Oc2c(NC(=O)c3cnccn3)cccc2C(=O)N([C@H](C)CO)C[C@@H]1C`, the cytotoxicity call is “inactive”. Then `C[C@@H]1CN([C@@H](C)CO)C(=O)c2cc(NC(=O)Nc3ccc(C(F)(F)F)cc3)ccc2O[C@@H]1CN(C)C(=O)Nc1ccc2c(c1)OCO2`, with “active”; and `C[C@@H]1CN([C@@H](C)CO)C(=O)c2cc(NC(=O)Nc3ccc(F)cc3)ccc2O[C@@H](C)CCCCO[C@H]1CN(C)C(=O)Cc1ccccc1`, with “inactive”; and `O=C(C[C@H]1CC[C@H]2[C@@H](COC[C@@H](O)CN2C(=O)c2ccccc2F)O1)N1CCN(c2ccccc2)CC1`, with “inactive”. The result for `C[C@@H]1CN([C@H](C)CO)C(=O)c2cc(NC(=O)CCCN(C)C)ccc2O[C@H]1CN(C)S(=O)(=O)c1cn(C)cn1` reads “inactive”. Then `Cc1ccc(S(=O)(=O)Nc2ccc3c(c2)C(=O)N([C@H](C)CO)C[C@@H](C)[C@@H](CN(C)Cc2ccc(Cl)c(Cl)c2)OCCCC[C@H](C)O3)cc1`, with “inactive”; and `O=C(Nc1ccc(-c2nc3ccc(NC(=O)c4ccc(NC(=O)c5cccc6ccccc56)cc4)cc3[nH]2)cc1)c1ccc(NC(=O)c2cccc3ccccc23)cc1`, with “inactive”; and `CCC(C)C1OC2(CCC1C)CC1CC(CC=C(C)C(OC3CC(OC)C(OC4CC(OC)C(O)C(C)O4)C(C)O3)C(C)C=CC=C3COC4C(O)C(C)=CC(C(=O)O1)C34O)O2` (centres undefined), with “inactive”.

As for `C[C@@H]1CN([C@H](C)CO)C(=O)Cc2cc(NC(=O)Nc3ccc4c(c3)OCO4)ccc2O[C@H]1CN(C)Cc1ccc(Cl)c(Cl)c1`, the cytotoxicity call was “inactive”. Take `C[C@H](CO)N1C[C@H](C)[C@H](CN(C)S(C)(=O)=O)OCCCC[C@H](C)Oc2ccc(NS(=O)(=O)c3ccc(F)cc3)cc2C1=O`: the cytotoxicity call was “inactive”. With `Cc1ccc(S(=O)(=O)Nc2ccc3c(c2)C(=O)N([C@H](C)CO)C[C@H](C)[C@@H](CN(C)C(=O)Nc2c(C)noc2C)OCCCC[C@H](C)O3)cc1`, the cytotoxicity call is “inactive”.

Regarding `CCn1nnc2c1CCN(S(=O)(=O)c1cn(C)cn1)[C@@H]2COC`, the cytotoxicity call is “inactive”. The result for `CCOC(=O)c1c(CN2CCN(c3ccccc3C)CC2)n(-c2ccccc2)c2cc(Br)c(O)cc12` reads “active”. The result for `C[C@H]1CN([C@@H](C)CO)C(=O)c2cccc(NC(=O)NC3CCCCC3)c2O[C@H]1CN(C)C(=O)Nc1ccc(C(F)(F)F)cc1` reads “active”; that for `Cc1noc(C)c1S(=O)(=O)N(C)C[C@H]1Oc2ccc(NC(=O)C3CC3)cc2CC(=O)N([C@H](C)CO)C[C@H]1C`, “inactive”. As for `Cc1ccc(S(=O)(=O)N(C)C[C@H]2OCCCC[C@@H](C)Oc3ccc(NS(C)(=O)=O)cc3C(=O)N([C@H](C)CO)C[C@@H]2C)cc1`, the cytotoxicity call was “inactive”. Regarding `C[C@H]1CN([C@@H](C)CO)S(=O)(=O)c2ccc(C#Cc3ccncc3)cc2O[C@@H]1CN(C)S(=O)(=O)c1ccc(F)cc1`, the cytotoxicity call is “active”. Then `COC(=O)c1c(CC[C@@H](CO)NC(=O)N[C@@H](Cc2ccccc2)Cn2cc(-c3ccccn3)nn2)oc(C(=O)N2CCOCC2)c1C(=O)OC`, with “inactive”; and `C[C@@H]1O[C@@H](O[C@H]2[C@H](O)[C@@H](O)[C@H](OC[C@H]3O[C@@H](OC(=O)[C@]45CCC(C)(C)C[C@@H]4C4=CC[C@H]6[C@@]7(C)CC[C@H](O[C@H]8OC[C@H](O)[C@H](O)[C@H]8O[C@H]8O[C@@H](C)[C@H](O)[C@@H](O)[C@H]8O)[C@@](C)(CO)[C@@H]7CC[C@@]6(C)[C@]4(C)CC5)[C@H](O)[C@@H](O)[C@@H]3O)O[C@@H]2CO)[C@H](O)[C@H](O)[C@H]1O`, with “inactive”; and `Cc1noc(C)c1NC(=O)Nc1ccc2c(c1)C(=O)N([C@H](C)CO)C[C@H](C)[C@H](CN(C)C(=O)Nc1ccccc1)OCCCC[C@@H](C)O2`, with “inactive”. Then `C[C@H](CO)N1C[C@H](C)[C@@H](CN(C)Cc2ccc(Oc3ccccc3)cc2)Oc2ccc(NS(=O)(=O)c3ccccc3)cc2CC1=O`, with “inactive”; and `COc1ccc2c3c([nH]c2c1)[C@H](CO)N(C[C@]13CCN(CC1)Cc1ccccc1OC)C(=O)Nc1ccc(cc1)F`, with “inactive”. Then `C[C@H](CO)N1C[C@H](C)[C@@H](CN(C)C(=O)Nc2cccc3ccccc23)Oc2ccc(NC(=O)Nc3ccccc3)cc2CC1=O`, with “active”; and `C[C@H]1CN([C@@H](C)CO)C(=O)c2cc(NC(=O)Nc3ccc4c(c3)OCO4)ccc2O[C@@H]1CN(C)C(=O)Nc1ccc(C(F)(F)F)cc1`, with “inactive”.

Turning to `C=CC(=O)Nc1cccc(C)c1Nc1ncc2cc(-c3c(Cl)c(OC)cc(OC)c3Cl)ccc2n1`, the cytotoxicity call was “inactive”. In the case of `O=C(N[C@H](c1ccc(F)cc1)c1ccc2ccccc2n1)C1CCN(Cc2ccc(Oc3ccccc3)cc2)CC1`, the cytotoxicity call is “inactive”.

For `COc1ccc(S(=O)(=O)Nc2ccc3c(c2)CC(=O)N([C@H](C)CO)C[C@@H](C)[C@H](CN(C)Cc2ccc(Cl)c(Cl)c2)O3)cc1`, the cytotoxicity call is “inactive”. Then `Cc1ccc(C(=O)N(CCCN)[C@@H](c2oc3cc(Cl)ccc3c(=O)c2Cc2ccccc2)C(C)C)cc1`, with “active”; and `COc1ccc2c3c([nH]c2c1)[C@@H](CO)N(C[C@]13CCN(CC1)CC1CCCC1)C(=O)Nc1cccc(c1)F`, with “inactive”. The result for `C[C@@H]1CN([C@H](C)CO)C(=O)c2cccc(NC(=O)C3CC3)c2O[C@H]1CN(C)S(=O)(=O)c1cn(C)cn1` reads “inactive”; that for `C[C@@H]1CN([C@@H](C)CO)C(=O)c2cc(NC(=O)Nc3ccc(F)cc3)ccc2O[C@H]1CN(C)S(=O)(=O)c1cn(C)cn1`, “inactive”; that for `C[C@@H]1CN([C@@H](C)CO)C(=O)c2cc(NC(=O)Nc3ccc4c(c3)OCO4)ccc2O[C@@H](C)CCCCO[C@@H]1CN(C)Cc1ccc(C(F)(F)F)cc1`, “inactive”. Then `C[C@H]1CCCCO[C@H](CN(C)Cc2ccc(Cl)c(Cl)c2)[C@@H](C)CN([C@@H](C)CO)C(=O)c2cc(NS(=O)(=O)c3ccc(F)cc3)ccc2O1`, with “active”; and `Cc1ccc(S(=O)(=O)N(C)C[C@H]2Oc3c(NC(=O)Nc4ccc(C(F)(F)F)cc4)cccc3C(=O)N([C@H](C)CO)C[C@H]2C)cc1`, with “active”.

For `COc1ccc(S(=O)(=O)Nc2ccc3c(c2)C(=O)N([C@H](C)CO)C[C@@H](C)[C@@H](CN(C)Cc2ccc(Cl)c(Cl)c2)O3)cc1`, the cytotoxicity call is “inactive”. As to `Nc1ccccc1C(=O)N1CCOCC1`, the cytotoxicity call was “inactive”. In the case of `C[C@@H]1CN([C@H](C)CO)C(=O)Cc2cc(NC(=O)CCCCCC(=O)Nc3ccccc3N)ccc2O[C@@H]1CN(C)CC1CCCCC1`, the cytotoxicity call was “active”. In the case of `COc1ccc(CN(C)C[C@H]2Oc3c(NC(=O)Nc4ccc(C(F)(F)F)cc4)cccc3C(=O)N([C@@H](C)CO)C[C@H]2C)cc1`, the cytotoxicity call is “inactive”. With `C[C@H]1CN([C@@H](C)CO)C(=O)c2cccc(NC(=O)Nc3ccc(C(F)(F)F)cc3)c2O[C@H]1CN(C)CC1CCCCC1`, the cytotoxicity call is “inactive”. Then `C[C@@H]1CCCCO[C@H](CN(C)S(=O)(=O)c2cccs2)[C@H](C)CN([C@@H](C)CO)C(=O)c2cc(NC(=O)Cc3ccccc3)ccc2O1`, with “inactive”; and `COc1ccc(NC(=O)Nc2ccc3c(c2)C(=O)N([C@H](C)CO)C[C@@H](C)[C@H](CN(C)S(=O)(=O)c2ccc(Cl)cc2)OCCCC[C@H](C)O3)cc1`, with “inactive”.

Turning to `C[C@@H]1CN([C@@H](C)CO)C(=O)c2cc(NC(=O)Nc3ccc(F)cc3)ccc2O[C@@H](C)CCCCO[C@@H]1CN(C)C(=O)C1CCCCC1`, the cytotoxicity call is “inactive”. Then `COc1ccc(NC(=O)N2C[C@H](O)COC[C@H]3O[C@@H](CC(=O)NCc4ccccc4OC)CC[C@@H]32)cc1`, with “inactive”; and `COc1ccc(C(=O)O)cc1`, with “inactive”.
